Compound activity (PubChem BioAssay)
The entries come from a sample that favours hits as a whole.
Pf Dd2 growth = qHTS Primary assay for Inhibitors of Plasmodium falciparum Dd2 growth in vitro | 120,000 tested, 4.3% active | AID 1347417, 2020 | Potency, µM (series often up to 28.9 µM), hits mostly inhibitors | P. falciparum Dd2 growth, SYBR Green, 72 h; active = well fitted inhibition curve with a large enough effect; also: nearly all actives have a fitted effect of over 65% in size
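Readout: SYBR Green fluorescence, 485 nm excitation, 535 nm emission, after ~16 h lysis at 37C. Before that, Dd2-infected red cells (2.5% hematocrit) grew 72 h with compound, 29 uM top final concentration.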
Numbers stand for hits; [ ] = remark or other dose.

CCn1ccc(C(=O)NCC23CCCC=C2NC(=O)CC3)n1 (stereo unspecified) was read as Pf Dd2 growth inactive.
For Cc1ccc(S(=O)(=O)N2CCC(n3cnnc3-c3ccccc3)CC2)cc1C the results were Pf Dd2 growth inactive.
`O=C(Nc1ccc(-c2nnc3n2CCCC3)cc1)C1CCC1` gave Pf Dd2 growth inactive.
For CCOc1ccccc1CNc1ccc2cc(S(=O)(=O)N3CCC(C)CC3)ccc2n1 the results were Pf Dd2 growth inactive.
`COCCNC(=O)CN1CN(c2ccccc2)C2(CCN(C(=O)NC3CCCCC3)CC2)C1=O` gave Pf Dd2 growth inactive.
Screening O=C(NC1CCCC1)N1CC(Oc2cccc(-c3nc(-c4ccccc4)no3)c2)C1 returned Pf Dd2 growth inactive[5.79 µM].
`CCOC(=O)c1ccc2c(c1)N(Cc1cc(C)ccc1C)C(=O)c1ccccc1S2(=O)=O` gave Pf Dd2 growth inactive.
O=C(c1ccco1)N1CC[C@@H]2[C@@H](CCC(=O)N2CCc2ccccn2)C1 was read as Pf Dd2 growth inactive.
For Cc1cc(C)n(Cc2cccc(C(=O)N[C@@H]3CCNC[C@H]3O)c2)n1 the results were Pf Dd2 growth inactive.
Screening CC(C)(C(=O)N1Cc2cnn(Cc3ccc(F)cc3)c2C1)c1ccccc1 returned Pf Dd2 growth inactive.
`CCOC(=O)c1nc(Nc2ccc(C(=O)OCC(C)C)cc2)c2ccccc2n1` gave Pf Dd2 growth 11µM.
Screening CC(C)(C)c1ccnc(N[C@H]2CO[C@H]3[C@@H]2OC[C@@H]3NC(=O)CCCC(=O)O)n1 returned Pf Dd2 growth inactive.
COCC(=O)N1CC[C@]2(O)CCN(C(=O)c3ccc(C(C)=O)s3)C[C@@H]2C1 was read as Pf Dd2 growth inactive.
`CN(C)C[C@@H]1CN(c2ncccn2)C[C@H]1NC(=O)c1ccnn1C` gave Pf Dd2 growth inactive.
COc1ccc(CCC(=O)N2CC[C@H](CO)[C@H](NC(=O)C3CC3)C2)cc1 was read as Pf Dd2 growth inactive.
For CCN1c2cc(C(=O)NCc3ccc(C)c(C)c3)ccc2C(=O)N2CCCCCC21 (stereo unspecified) the results were Pf Dd2 growth inactive.
COc1ccc(Cl)cc1C(=O)NCc1nnc2ccc(-c3ccc(C)c(C)c3)nn12 was read as Pf Dd2 growth inactive.
`COCc1nc2ccccc2n1CCOc1cccc(C)c1` gave Pf Dd2 growth inactive.
`COc1cccc(C2C(C(=O)Nc3ccccc3)=C(C)Nc3nc(-c4ccccc4)nn32)c1` (stereo unspecified) gave Pf Dd2 growth inactive.
Cc1cnc(C(=O)NC2C[C@H]3CC[C@@H](C2)N3C(=O)COc2ccccc2)cn1 (stereo partly specified) was read as Pf Dd2 growth inactive.
`Cc1ccc(-c2nccn3cc(C(=O)N4CCN(C5CCN(C)CC5)CC4)nc23)cc1` gave Pf Dd2 growth inactive.
Cc1ncsc1-c1nc(CC2CCN(C)CC2)nn1Cc1ccccc1 was read as Pf Dd2 growth inactive.
O=C1Nc2ccccc2C2(CCN(C(=O)c3ccccc3)C2)O1 (stereo unspecified) was read as Pf Dd2 growth inactive.
COCCN1C(=O)c2ccccc2C(C(=O)Nc2nncs2)C12CCCC2 (stereo unspecified) was read as Pf Dd2 growth inactive.
For COc1cccc(C(=O)Nc2c(C(=O)Nc3ccc(F)cc3)oc3ccccc23)c1OC the results were Pf Dd2 growth inactive.
Screening CCOCc1cc(CN2CCN(c3cccc(C(F)(F)F)c3)CC2)c(O)c2ncccc12 returned Pf Dd2 growth 2.8µM.
Screening OC1(c2csc(CN3CCc4ccccc4C3)n2)CCN(CC2CCCCC2)CC1 returned Pf Dd2 growth 3.16µM.
Screening O=C(CCc1ccc(O)cc1)N[C@H]1CC[C@H](Nc2nccc(-c3cccnc3)n2)C1 returned Pf Dd2 growth 11µM.
`Cc1nnc([C@H]2CCN(Cc3cc4ccccc4o3)C2)o1` gave Pf Dd2 growth inactive.
For COC(=O)c1scc(-c2ccc(C)cc2)c1S(=O)(=O)N1CCN(c2ccccc2F)CC1 the results were Pf Dd2 growth 11.2µM.
COc1ccccc1N1CCN(CC(O)COc2ccc(Cl)c(C)c2)CC1 (stereo unspecified) was read as Pf Dd2 growth inactive.
CC(NC(=O)Cn1c(-c2cccs2)cc2cc(F)ccc21)c1ccccc1 (stereo unspecified) was read as Pf Dd2 growth 1.12µM.
For CC(C)CCNC(=O)C1CC(=O)N(c2n[nH]c3cccc(F)c23)C1 (stereo unspecified) the results were Pf Dd2 growth inactive.
CC(=O)N1C[C@@H]2CCCN3CCC[C@@H]([C@H]23)[C@H]1CCCC(=O)NCCCc1ccccc1 was read as Pf Dd2 growth inactive.
Screening COc1ccccc1CNC(=O)c1cnn(-c2ccc(F)cc2F)c1C1CCN(C(=O)OC(C)(C)C)CC1 returned Pf Dd2 growth 10µM.
For CN1c2cc(C(=O)NCc3ccc(F)cc3F)ccc2C(=O)N2CCCC21 (stereo unspecified) the results were Pf Dd2 growth inactive.
For CCN1c2cc(C(=O)Nc3ccc(OC(F)(F)F)cc3)ccc2C(=O)N2CCCC21 (stereo unspecified) the results were Pf Dd2 growth inactive.
CN1CCc2nc3sc(C(=O)Nc4cccc(C#N)c4)c(N)c3cc2C1 was read as Pf Dd2 growth inactive.
`CC1=C(C(=O)Nc2ccccc2)C(c2ccc(F)cc2)n2nc(SCc3cc(C)ccc3C)nc2N1` (stereo unspecified) gave Pf Dd2 growth inactive.
For COc1ccc(-c2nc3sc(CCNC(=O)Cc4ccc(Cl)cc4)c(C)n3n2)cc1 the results were Pf Dd2 growth inactive.
`COc1cccc(NC(=O)C2N(C(C)C)C(=O)C23CCCC3)c1` (stereo unspecified) gave Pf Dd2 growth inactive.
For Cc1ccc(C(=O)NC2CCN(c3cc(-c4cccs4)[nH]n3)CC2)c(C)c1 the results were Pf Dd2 growth inactive.
`CC(=O)Nc1ccc(Nc2ncnc3c2c(-c2ccccc2)cn3-c2ccc(C)c(Cl)c2)cc1` gave Pf Dd2 growth 7.1µM.
For CCn1cc(S(=O)(=O)N2CCC3(CC2)CNC(C(=O)O)C3)cn1 (stereo unspecified) the results were Pf Dd2 growth inactive.
Cc1ncccc1C(=O)N1CCC(Oc2cnc3c(ccn3-c3cncnc3)c2)CC1 was read as Pf Dd2 growth inactive.
CCC(CC)NC(=O)CCC1CCN(C(=O)c2ccc(C)cc2)CC1 was read as Pf Dd2 growth inactive.
For O=C(NCCCN1CCN(c2ccccc2F)CC1)c1ccc2nc(CCc3ccccc3)oc2c1 the results were Pf Dd2 growth 11.2µM.
For C[C@@H](NC(=O)c1cnccn1)c1onc(-c2ccc(F)cc2)c1C(=O)O the results were Pf Dd2 growth inactive.
CNC(=O)C1CCC(Cn2c(=O)c3sccc3n(CC(=O)N3CCC(C)CC3)c2=O)CC1 (stereo unspecified) was read as Pf Dd2 growth inactive.
Screening Cc1ccc(C)c(CN2C(=O)CSc3ccc(C(=O)NCc4ccccc4)cc32)c1 returned Pf Dd2 growth inactive.
For CN(C1CCCCC1)S(=O)(=O)c1ccc2c(c1)c(=O)c(C(=O)N1CCN(c3ccccc3F)CC1)cn2C the results were Pf Dd2 growth 0.89µM.
Screening COc1ccc(-c2nn(-c3ccccc3)cc2CN2CCC(CO)CC2)c(F)c1 returned Pf Dd2 growth inactive.
`CCOc1ccc(-c2nonc2NC(=O)c2ccc(C)cc2)cc1OCC` gave Pf Dd2 growth 2µM.
`Cc1nc(CC2CCN(C(=O)c3ccsc3)CC2)n[nH]1` gave Pf Dd2 growth inactive.
COc1ccc2c(CNC3CCCCCC3)c(C(=O)O)n(Cc3ccc(C)cc3)c2c1 was read as Pf Dd2 growth 8.9µM.
